SMN2 splice enh = enhancers of SMN2 splice variant expression. HEK293 SMN2-luciferase splicing reporter, luminescence, 30-36 h. Potency, µM (titrated, usually from 46.1 µM), most hits filed as activators. hit rate 2.8% among 210,000; also: nearly all actives have a fitted effect of over 55% in size
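HEK293 cells carry an SMN2 minigene-luciferase reporter in which exon 7 inclusion puts luciferase in frame. Cells were seeded at 2000 cells/well, attached for 10-12 hours, then exposed to compounds for 30-36 hours at 37C before ONE-Glo luminescence.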
Rab9 prom act = activates the Rab9 promoter; Huh7 Rab9 promoter-luciferase reporter, luminescence, 24 h; Potency, µM (doses to about 9.22 µM), most hits filed as activators; hit rate 2.8% among 320,000; AID 485297; also: nearly all actives have a fitted effect of over 60% in size
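Luminescence read-out: Huh7 cells stably expressing Rab9-luciferase, treated 24 h with compound at 37 °C, then lysed with luciferase reagent for 10 min at ambient before reading.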
FLuc counter = firefly luciferase modulation, counter-screen for miR-21 project; P08659; purified FLuc, Km substrates, luminescence inhibition; Potency, µM (series often up to 57.5 µM), most hits filed as inhibitors; hit rate 6.9% among 360,000; also: nearly all actives have a fitted effect of over 55% in size
Target sequence (P08659 whole entry, looked up): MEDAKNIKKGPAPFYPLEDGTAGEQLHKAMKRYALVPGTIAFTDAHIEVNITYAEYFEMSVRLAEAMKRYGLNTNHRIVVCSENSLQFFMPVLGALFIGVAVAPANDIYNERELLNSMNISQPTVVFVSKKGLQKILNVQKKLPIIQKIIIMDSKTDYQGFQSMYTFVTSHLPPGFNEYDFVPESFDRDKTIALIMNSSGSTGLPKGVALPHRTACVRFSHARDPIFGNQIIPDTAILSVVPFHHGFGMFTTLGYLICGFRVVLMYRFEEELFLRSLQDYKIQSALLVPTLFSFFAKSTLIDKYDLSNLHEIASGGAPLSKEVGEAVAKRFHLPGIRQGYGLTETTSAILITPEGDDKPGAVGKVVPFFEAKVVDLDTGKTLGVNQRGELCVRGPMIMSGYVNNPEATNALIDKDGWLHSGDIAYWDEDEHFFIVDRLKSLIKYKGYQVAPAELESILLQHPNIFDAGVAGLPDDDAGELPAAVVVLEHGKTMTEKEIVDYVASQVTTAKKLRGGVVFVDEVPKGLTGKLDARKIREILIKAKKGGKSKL
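Purified P. pyralis luciferase, 10 nM final, with Km-level 10 uM D-luciferin and 10 uM ATP in 50 mM Tris acetate pH 7.5, 10 mM Mg acetate, 0.01% Tween-20, 0.05% BSA; 6-point qHTS titration about 60 µM downward; luminescence read.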
ELG1 DNA repair = inhibitors of ELG1-dependent DNA repair in HEK293T cells; HEK293T ELG1-luciferase reporter, luminescence, 16 h; DNA damage induced by 5-fluorouridine; Potency, µM (highest dose often 46.1 µM), usual class: inhibitors; hit rate 2.3% among 330,000; AID 504467; also: nearly all actives have a fitted effect of over 55% in size
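DMSO vehicle served as the neutral condition. Each well held 2,000 cells given 5-fluorouridine plus compound; after 16 hr at 37 °C/5% CO2, ONE-Glo was added and luciferase measured 30 min later.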
ELG1 genotox = induces genotoxicity in HEK293T cells with luciferase-tagged ELG1; HEK293T ELG1-luciferase reporter, luminescence, 16 h; Potency, µM (doses to about 46 µM), most hits filed as activators; hit rate 1.3% among 330,000; AID 504466; also: nearly all actives have a fitted effect of over 60% in size
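Screening used a luciferase reporter fused to human ELG1 in HEK293T cells. Luminescence was read on a CCD plate imager after 16 hr exposure and 30 min ONE-Glo incubation.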
NPC1 promoter act = NPC1 promoter activation. Huh7 NPC1 promoter luciferase reporter, 24 h. Potency, µM (doses to about 9.22 µM), actives largely listed as activators. hit rate 2.4% among 320,000; also: nearly all actives have a fitted effect of over 60% in size
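Luciferase expression driven by the NPC1 promoter was measured in stably transfected Huh7 cells after a 24 h compound incubation, using a luciferase reagent and a luminescence read.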
Hits are given with their value; [ ] = remark or other dose. Only some compounds are listed: those with a hit (about 9.4% of all), similar ones and a draw of the others. Calls follow the shape of the dose curve; as a rule, active = well fitted curve in the direction sought with a large enough effect; inconclusive = small, poorly fitted or top-dose-only effect, or another doubt; inactive = no such curve, though single readings can be large; an effect the other way counts as inactive or inconclusive.

Results for Oc1oc(-c2ccccc2)nc1C=Nc1ccccc1 ?
SMN2 splice enh: inactive; Rab9 prom act: inactive; FLuc counter: 11µM; ELG1 DNA repair: inconclusive; ELG1 genotox: inactive; NPC1 promoter act: inactive

How did O=C(NC1CCCC1)c1cc(-c2ccccc2Cl)on1 do in these assays?
Rab9 prom act: 2.5µM; FLuc counter: 5.4µM; ELG1 DNA repair: inconclusive; ELG1 genotox: inconclusive; NPC1 promoter act: 1.6µM

How did O=c1c2ccccc2nnn1-c1ccc(Br)cc1 do in these assays?
Rab9 prom act: 2.24µM; FLuc counter: inconclusive; ELG1 DNA repair: inconclusive; ELG1 genotox: inconclusive; NPC1 promoter act: 3.16µM

How did CCOC(=O)CNC(=O)c1sc(NC(=O)c2cccc(F)c2)nc1C do in these assays?
SMN2 splice enh: inactive; Rab9 prom act: inactive; FLuc counter: 21µM; ELG1 DNA repair: inconclusive; ELG1 genotox: inconclusive; NPC1 promoter act: inactive

What do the screens show for `O=C1/C(=C/c2cccc([N+](=O)[O-])c2)CCc2ccccc21`?
SMN2 splice enh: inactive; Rab9 prom act: inactive; FLuc counter: 9.5µM; ELG1 DNA repair: inactive; ELG1 genotox: inactive; NPC1 promoter act: inactive

How did CCOc1cc(C(=O)NCCN2C(=O)S/C(=C\c3cccnc3)C2=O)cc(OCC)c1OCC do in these assays?
SMN2 splice enh: inactive; Rab9 prom act: inactive; FLuc counter: inactive; ELG1 DNA repair: 18µM; ELG1 genotox: inactive; NPC1 promoter act: inactive

What do the screens show for `O=C(Nc1ccc2snnc2c1)N1CCSCC1`?
SMN2 splice enh: inactive; Rab9 prom act: inactive; FLuc counter: inactive; ELG1 DNA repair: inactive; ELG1 genotox: inactive; NPC1 promoter act: inactive

How did c1ccc(-n2ncc3c2ncn2nc(-c4ccco4)nc32)cc1 do in these assays?
SMN2 splice enh: 11µM; Rab9 prom act: 1.1µM; FLuc counter: 0.85µM; ELG1 DNA repair: inconclusive; ELG1 genotox: 1.6µM; NPC1 promoter act: 3.2µM

How did O=C(N/N=C/c1ccc(N2CCOCC2)s1)c1ccc(NS(=O)(=O)c2cccs2)cc1 do in these assays?
Rab9 prom act: inactive; FLuc counter: 26.9µM; ELG1 DNA repair: inactive; ELG1 genotox: inactive; NPC1 promoter act: inactive

Results for COc1ccc2nc(SCC(=O)N3CC(=O)Nc4ccccc43)c(C#N)cc2c1 ?
SMN2 splice enh: inactive; Rab9 prom act: inactive; FLuc counter: inconclusive; ELG1 DNA repair: 16µM; ELG1 genotox: inactive; NPC1 promoter act: inactive

Results for O=C(NCC1CCCN(C(=O)c2cscn2)C1)c1ccc(-c2ccccc2)cc1 (stereo not drawn) ?
Rab9 prom act: inactive; FLuc counter: 17µM; ELG1 DNA repair: inconclusive; ELG1 genotox: inactive; NPC1 promoter act: inactive

How did O=C(CSc1nnc(SCc2ccccc2)s1)N/N=C/c1ccc(Cl)cc1Cl do in these assays?
SMN2 splice enh: inactive; Rab9 prom act: inactive; FLuc counter: inactive; ELG1 DNA repair: inconclusive; ELG1 genotox: inactive; NPC1 promoter act: inactive

What do the screens show for `COc1ccccc1CNC(=O)COC(=O)c1ccc(-n2cnnn2)cc1`?
Rab9 prom act: inactive; FLuc counter: inactive; ELG1 DNA repair: inactive; ELG1 genotox: inactive; NPC1 promoter act: inactive

What do the screens show for `O=C(CSc1nccn1Cc1ccccc1)Nc1nccs1`?
SMN2 splice enh: inconclusive; Rab9 prom act: inactive; FLuc counter: inconclusive; ELG1 DNA repair: inconclusive; ELG1 genotox: inconclusive; NPC1 promoter act: inactive

What do the screens show for `O=c1c(S(=O)(=O)c2ccccc2)cn(Cc2ccc(F)cc2)c2cc(N3CCCCC3)c(F)cc12`?
FLuc counter: inactive

Results for Cc1cccc(C)c1OCc1cc(C(=O)NC2CCC2)no1 ?
Rab9 prom act: inactive; FLuc counter: inconclusive; ELG1 DNA repair: inconclusive; ELG1 genotox: inactive; NPC1 promoter act: inactive

How did COc1ccc2c(C(=O)NCCCCO)c(-c3ccc(S(C)(=O)=O)cc3)sc2c1 do in these assays?
ELG1 DNA repair: inactive; ELG1 genotox: inactive

How did O=c1c2ccccc2nnn1Cc1ccc(Br)cc1 do in these assays?
SMN2 splice enh: inactive; Rab9 prom act: inactive; FLuc counter: inactive; ELG1 DNA repair: inactive; ELG1 genotox: inactive; NPC1 promoter act: inactive

What do the screens show for `O=C(NC1CCCCC1)C(=S)NCc1ccccc1`?
SMN2 splice enh: inconclusive; Rab9 prom act: inconclusive; FLuc counter: 21.3µM; ELG1 DNA repair: inconclusive; ELG1 genotox: inactive; NPC1 promoter act: inconclusive

Results for Cc1cccc(CNC(=O)c2ccc(N3Cc4ccccc4Oc4ncccc43)s2)c1 ?
FLuc counter: inactive

What do the screens show for `Nc1c(C(=O)Nc2ccc3c(c2)OCCO3)nnn1Cc1ccccc1Cl`?
Rab9 prom act: 2.24µM; FLuc counter: inconclusive; ELG1 DNA repair: inconclusive; ELG1 genotox: inactive; NPC1 promoter act: 2.82µM

How did CCOc1ccc(NC(=O)c2c(NC(=O)c3ccccc3Br)sc3c2CCC(C)C3)cc1 (stereo not drawn) do in these assays?
SMN2 splice enh: inactive; FLuc counter: inactive

Results for C/C=C/C1=Cc2ccccc2C(CC(=O)OC)N1C(=O)OC (stereo not drawn) ?
SMN2 splice enh: inactive[9.22 µM]

Results for COc1ccc(N=Cc2nc(-c3ccco3)oc2O)cc1 ?
SMN2 splice enh: inactive; Rab9 prom act: inactive; FLuc counter: 8.5µM; ELG1 DNA repair: inconclusive; ELG1 genotox: inactive; NPC1 promoter act: inactive

Results for COc1ccccc1CNC(=O)c1cc2c(=O)n(Cc3cccs3)ccc2nc1C ?
FLuc counter: inactive

How did Cc1noc(NS(=O)(=O)c2ccc(N/C=C\C(=O)c3ccncc3)cc2)c1C do in these assays?
SMN2 splice enh: inactive; Rab9 prom act: inactive; FLuc counter: inactive; ELG1 DNA repair: inactive; ELG1 genotox: inactive; NPC1 promoter act: inactive

How did O=C(NCC(c1cccs1)S(=O)(=O)c1cccs1)c1c(F)cccc1F (stereo not drawn) do in these assays?
FLuc counter: inactive

How did COc1cccc(NC(=O)CN(C)C(=O)c2cc(-c3ccc(C)o3)nc3ccccc23)c1 do in these assays?
Rab9 prom act: inactive; FLuc counter: 11µM; ELG1 DNA repair: 6.5µM; ELG1 genotox: inactive; NPC1 promoter act: inactive

What do the screens show for `Cc1ccc(-c2nnc(Nc3ccc4c(c3)OCO4)c3ccccc23)cc1S(N)(=O)=O`?
SMN2 splice enh: inactive; Rab9 prom act: inactive; FLuc counter: 24µM; ELG1 DNA repair: 16µM; ELG1 genotox: inactive; NPC1 promoter act: inactive

Results for O=C(Oc1ccccc1)N1CCCC1 ?
Rab9 prom act: inactive; FLuc counter: inactive; ELG1 DNA repair: inconclusive; ELG1 genotox: inactive; NPC1 promoter act: inactive

How did O=C(O)c1ccccc1SCc1cn2cc(Br)ccc2n1 do in these assays?
SMN2 splice enh: inconclusive; Rab9 prom act: inconclusive; FLuc counter: 9.5µM; ELG1 DNA repair: inconclusive; ELG1 genotox: inconclusive; NPC1 promoter act: inconclusive

Results for COc1ccc(CCNC(=O)CCc2cn(Cc3ccc(C)cc3)c3ccccc23)c(OC)c1OC ?
FLuc counter: inactive

What do the screens show for `CCC(=O)Nc1nnc(SCC(=O)Nc2cccc(Cl)c2)s1`?
Rab9 prom act: inactive; FLuc counter: inactive; ELG1 DNA repair: inactive; ELG1 genotox: inactive; NPC1 promoter act: inactive
